# Results as given in PubChem BioAssay (NCATS).
# Unmarked numbers belong to inactive results. Records with an inconclusive call do not appear. Entries that show only a call come without a potency. Activity calls are given as the source filed them. Unless noted, the call rests on the fitted dose curve; in most records, active means well fitted curve in the direction sought with a large enough effect; inconclusive means small, poorly fitted or top-dose-only effect, or another doubt; inactive means no such curve, though single readings can be large; an effect the other way counts as inactive or inconclusive.
# Tests used:
# [1] = Cell Viability - BJ (AID 421; calls by dose curve;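 further: potency means the concentration at half of the fitted maximal effect; cells exposed to compound for 40 hours at 37 °C before readout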); details: BJ fibroblast viability, qHTS
# In short: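 Normal human BJ foreskin fibroblasts, 1500/well in complete medium, treated 40 hr at 37 °C. Cellular ATP by CellTiter-Glo luminescence; normalized to DMSO and 100 uM tamoxifen, AC50 from Hill fit.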
# [2] = Cell Viability - Jurkat (AID 426;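 active means dose-dependent loss of cell ATP signal giving a full or clear fitted curve, ranked by lower potency value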; further: potency means the concentration at half of the fitted maximal effect); details: qHTS
# In short: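 Cytotoxicity taken as drop in cellular ATP (CellTiter-Glo luminescence, 20 min room temperature) after 40 hr, 37C treatment of 5000 Jurkat Clone E6-1 cells per well; concentration-response fitted with Hill equation for AC50.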
# [3] = Cell Viability - Hek293 (AID 427;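 active means compounds whose dose-response curve shows a full or clear partial loss of cell viability, called from curve shape rather than a numeric limit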;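 further: potency means the concentration at half of the fitted maximal effect; cells exposed to compound for 40 hours at 37 °C before reading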); details: qHTS
# In short: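 HEK293 cells in complete medium were exposed to compound for 40 hr at 37 °C, then cellular ATP was read by CellTiter-Glo luminescence. Data were normalized to DMSO (basal) and 100 uM tamoxifen (100% inhibition), and AC50 came from Hill fits.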
# [4] = Cell Viability - HepG2 (AID 433; calls by dose curve;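 further: potency means the concentration at half of the fitted maximal effect; potency for ATP loss meaning cytotoxicity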); details: qHTS
# In short: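 Cytotoxicity is scored as loss of intracellular ATP in HepG2 cells exposed to compounds for 40 h. Concentration-response curves, normalized to DMSO and 100 uM tamoxifen, give AC50 values.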
# [5] = Cell Viability - MRC5 (AID 434; calls by dose curve;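 further: potency means the concentration at half of the fitted maximal effect; potency reflects cytotoxicity seen as loss of intracellular ATP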); details: MRC5 lung fibroblast viability, qHTS
# In short: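 AC50 values come from Hill-equation fits of intracellular ATP loss, measured by CellTiter-Glo luminescence. Normal lung fibroblasts (MRC5) had 40 hr compound treatment at 37 C, normalized between DMSO and 100 uM tamoxifen.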
# [6] = Cell Viability - SK-N-SH (AID 435; calls by dose curve; further: potency means the concentration at half of the fitted maximal effect); details: SK-N-SH neuroblastoma cell viability qHTS
# In short: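 Cells seeded at 1500 per well and incubated 5 hr at 37 °C. Compound added, then 40 hr at 37 °C. CellTiter-Glo added, 20 min at room temperature, luminescence read.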
# [7] = biological target: Mitogen-activated protein kinase 10 (Mus musculus) (UniProt Q61831); assay: JNK3 AlphaScreen Assay (AID 530; active means well fitted curve in either direction with a large enough effect, not every such curve was filed as active;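 further: kinase came from lysate of stimulated human HepG2 cells; signal reports phosphorylation of biotinylated GST-cJun 1-79 at Ser73 with 10 µM ATP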); details: JNK3 lysate, c-Jun phosphorylation; series mostly up to 57.1 µM
# In short: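 qHTS titrations with 15 min compound pre-incubation before adding ATP (10 uM final). Read-out: AlphaScreen of Ser73-phosphorylated biotin-GST-cJun using HepG2 lysate JNK3 activated by IL-1β and TNFα.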
# [8] = Cell Viability - N2a (AID 540); details: N2a mouse neuroblastoma cell viability; activity change, negative = cytotoxicity: at 92.2 µM (top of the series); further: nearly all actives have a fitted effect of over 45% in size
# In short: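 CellTiter-Glo ATP luminescence, read 20 min after reagent at room temperature, reported viability following 40 h compound treatment at 37 °C. N2a mouse neuroblastoma cells seeded 1500/well; Hill equation gave AC50.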
# [9] = Cell Viability - NIH 3T3 (AID 541); details: NIH 3T3 cell viability, qHTS; activity change, negative = cytotoxicity: at 92.2 µM (top of the series); further: nearly all actives have a fitted effect of over 25% in size; further: potency means the concentration at half of the fitted maximal effect
# In short: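 Intracellular ATP (CellTiter-Glo luminescence, 20 min at room temperature) measured after 40 hr compound exposure at 37 °C of 1000 NIH 3T3 mouse fibroblasts/well in complete medium; AC50 derived by Hill-equation modelling of qHTS concentration-response curves.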
# [10] = Cell Viability - HUV-EC-C (AID 542); details: HUV-EC-C endothelial cell viability, qHTS; series mostly up to 92.2 µM; further: nearly all actives have a fitted effect of over 35% in size
# In short: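 CellTiter-Glo luminescence measured ATP loss in HUV-EC-C cells (1000/well) after 40 hr compound exposure at 37 °C, in complete culture medium. Concentration-response data were Hill-fitted to give AC50.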
# [11] = Cell Viability - H-4-II-E (AID 543); details: H-4-II-E rat hepatoma viability; series mostly up to 92.2 µM; further: nearly all actives have a fitted effect of over 35% in size
# In short: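 CellTiter-Glo luminescence (intracellular ATP) measured after 40 h compound exposure at 37 °C in H-4-II-E rat hepatoma cells seeded at 1500/well. Values are AC50s fitted with the standard Hill equation.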
# [12] = Cell Viability - SH-SY5Y (AID 544); details: SH-SY5Y neuroblastoma cell viability; viability change, negative = cytotoxic: at 92.2 µM (top of the series); further: nearly all actives have a fitted effect of over 55% in size
# In short: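 Cytotoxicity measured via ATP-dependent luciferase luminescence (CellTiter-Glo) following 40 h, 37 °C exposure of 1500 SH-SY5Y cells per well. Concentration-response data were fitted with the standard Hill equation to give AC50.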
# [13] = Cell Viability - Renal Proximal Tubule (AID 545); details: renal proximal tubule cells viability, primary cells of rat origin; series mostly up to 91.7 µM; further: nearly all actives have a fitted effect of over 40% in size
# In short: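 Cytotoxicity is scored as a concentration-dependent drop in cellular ATP in primary rat renal proximal tubule cells exposed for 40 hr. AC50 derives from Hill modelling.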
# [14] = Cell Viability - Mesenchymal (AID 546); details: mesenchymal cells viability, qHTS; series mostly up to 91.7 µM;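 further: cells exposed to compound for 40 hours before reading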
# In short: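 CellTiter-Glo luminescence (intracellular ATP, 20 min room temperature) after 40 hr compound exposure at 37 °C of 1000 glomerulus-derived human kidney mesenchymal cells/well; AC50 values obtained by fitting qHTS concentration-response data to the Hill equation.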
# [15] = Cellular Toxicity (caspase-3) HepG2 (AID 654); details: HepG2 caspase-3 activation, luminescence; series mostly up to 92.2 µM;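 further: cells exposed to compound for 16 hours before reading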
# In short: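 Caspase 3/7 activation is measured as a luminescence increase (aminoluciferin substrate) after 16 h compound exposure of human hepatocarcinoma HepG2 cells. AC50 values are Hill fits, scaled between DMSO baseline and 100 uM tamoxifen stimulation.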
# [16] = Cellular Toxicity (caspase-3) Jurkat (AID 655); details: Jurkat caspase-3 activation, luminescence; caspase-3 activation: at 92.2 µM (top of the series), DMSO = 0%, tamoxifen = 100%;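 further: cells exposed to compound for 16 h at 37 °C before reading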
# In short: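 Caspase 3/7 activation is scored as increased luminescence in Jurkat cells cultured with compound for 16 hours in complete medium. AC50 values come from Hill fits of qHTS concentration-response data normalized to DMSO and 100 uM tamoxifen controls.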
# [17] = Cellular Toxicity (caspase-3) HUV-EC-C (AID 656); details: HUV-EC-C cells, caspase-3 activation (apoptosis), vehicle = 0, 100 µM tamoxifen = 100%; series mostly up to 92.2 µM
# In short: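 Read-out: luminescence proportional to caspase 3/7 activity, measured 20 min after adding Caspase-Glo 3/7 reagent. Cells (HUV-EC-C) had received compound for 16 hr at 37°C. Increases relative to DMSO and 100 uM tamoxifen gave concentration-response AC50 values.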
# [18] = Cellular Toxicity (caspase-3) SHSY5Y (AID 657); details: SH-SY5Y caspase-3 activation, DMSO zero, 10 µM staurosporine = 100%; series mostly up to 91.7 µM;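 further: cells exposed to compound for 16 hours at 37 °C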
# In short: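 Cells plated and incubated 5 h at 37 °C, dosed over a concentration range, incubated 16 h, then given Caspase-Glo 3/7 reagent for 1 h at room temperature before luminescence reading. Staurosporine (10 uM) defined full stimulation.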
# [19] = Cellular Toxicity (caspase-3) BJ (AID 658); details: BJ fibroblasts, luminescence, normalized: DMSO 0%, staurosporine 100%; series mostly up to 91.7 µM
# In short: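 Caspase-Glo 3/7 luminescence, read 1 hr after reagent at room temperature, in normal BJ fibroblasts exposed 16 hours at 37 °C. AC50 values from Hill-equation concentration-response, scaled between DMSO basal and 10 uM staurosporine as 100%.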
# [20] = Cellular Toxicity (caspase-3) MRC-5 (AID 659); details: MRC-5 cells, luminescence, normalized: DMSO 0%, 10 µM staurosporine 100%; series mostly up to 91.7 µM
# In short: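 Luminescent Caspase-Glo 3/7 read-out (1 h, room temperature) after a 16 h, 37 °C compound exposure of MRC-5 lung fibroblasts at 1500 cells/well. Concentration-response AC50 from Hill equation; 0% DMSO, 100% 10 uM staurosporine.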
Structure (SMILES),Potency [1],Potency [2],Potency [3],Potency [4],Potency [5],Potency [6],outcome [7],"activity change, negative = cytotoxicity [8]",Potency [9],Potency [10],Potency [11],Potency [12],Potency [13],Potency [14],Potency [15],caspase-3 activation [16],outcome [17],outcome [18],outcome [19],outcome [20]
CCCCCCCCCCCCOCC1CO1 (stereo not drawn),> 92 µM,> 92 µM,> 92 µM,> 92 µM,> 92 µM,> 92 µM,inactive,0.002%,inactive,inactive,inactive,inactive,inactive,inactive,inactive,3.67%,inactive,inactive,inactive,inactive
CC(C)C(C)C,> 92 µM,> 92 µM,> 92 µM,> 92 µM,> 92 µM,> 92 µM,inactive,5.14%,inactive,inactive,inactive,inactive,inactive,inactive,inactive,-0.000823%,inactive,inactive,inactive,
C1CCC2OC2C1 (stereo not drawn),> 92 µM,> 92 µM,> 92 µM,> 92 µM,> 92 µM,> 92 µM,inactive,-14.9%,inactive,inactive,inactive,inactive,inactive,inactive,inactive,0.319%,inactive,inactive,inactive,inactive
O=[N+]([O-])c1ccc2nc[nH]c2c1,> 92 µM,> 92 µM,> 92 µM,> 92 µM,> 92 µM,> 92 µM,inactive,4.31%,inactive,inactive,inactive,inactive,inactive,inactive,inactive,0.964%,inactive,inactive,inactive,inactive
CCCCC=O,> 92 µM,> 92 µM,> 92 µM,> 92 µM,> 92 µM,> 92 µM,inactive,4.71%,inactive,inactive,inactive,inactive,inactive,inactive,inactive,-1.47%,inactive,inactive,inactive,inactive
Cc1cccc(C)c1,> 92 µM,> 92 µM,> 92 µM,> 92 µM,> 92 µM,> 92 µM,inactive,2.48%,inactive,inactive,inactive,inactive,inactive,inactive,inactive,-2.27%,inactive,inactive,inactive,inactive
CCCCCCCCCCCCC1CO1 (stereo not drawn),> 92 µM,> 92 µM,> 92 µM,> 92 µM,> 92 µM,> 92 µM,inactive,6.57%,inactive,inactive,inactive,inactive,inactive,,inactive,-0.853%,inactive,inactive,inactive,
Nc1ccc([N+](=O)[O-])c(N)c1,> 92 µM,> 92 µM,> 92 µM,> 92 µM,> 92 µM,> 92 µM,inactive,0.888%,inactive,inactive,inactive,inactive,inactive,,inactive,,,,inactive,inactive
CN(C)CCCNCCCN,> 92 µM,> 92 µM,> 92 µM,> 92 µM,> 92 µM,> 92 µM,inactive,1.31%,12.6 µM (active),inactive,inactive,inactive,inactive,inactive,inactive,,inactive,inactive,inactive,inactive
CC(C)Nc1ccccc1,> 92 µM,> 92 µM,> 92 µM,> 92 µM,> 92 µM,> 92 µM,inactive,-9.13%,inactive,inactive,inactive,inactive,,inactive,inactive,2.39%,inactive,inactive,inactive,
C=CCCCCCCC=C,> 92 µM,> 92 µM,> 92 µM,> 92 µM,> 92 µM,> 92 µM,inactive,-4.21%,inactive,inactive,inactive,inactive,inactive,,inactive,,inactive,inactive,inactive,inactive
